Structures are written as SMILES. Out of some 18,000 compounds screened, about 750 (4.2%) were called active. Entries that show only a call come without a potency. About 13% were inconclusive and are not listed. Calls come from the whole dose curve; tested in HEK293 cells. Only a selection was taken, and actives are over-represented in it overall.
Potency is the fitted concentration of half-maximal effect.

The nature of this experiment: qHTS for Inhibitors of binding or entry into cells for Lassa Virus. The conditions noted are these: Lassa virus pseudotyped entry inhibition, cell-based qHTS; series mostly up to 49.2 µM. Background: Quantitative high-throughput screening tests each substance at several concentrations.
In the case of `CCN(CC)CCCN=C1NC(c2ccccc2)C(C(=O)OC)=C(C)N1CC` (stereo not given), the activity change, negative = inhibition was 9.38% [at 8.59 µM] (inactive).
Still for that read-out and setting: the result for `C=O` reads “inactive”; that for `CCN(CC)CCCC(C)Nc1ccnc2cc(Cl)ccc12` (stereo not given), “inactive”.
As for `CO[C@@]12[C@@H](COC(N)=O)C3=C(C(=O)C(C)=C(N)C3=O)N1C[C@@H]1N[C@@H]12`, the activity change, negative = inhibition entry was “inactive”.
Still for that read-out and setting: the result for `CC[C@H](C)[C@H](NC(=O)[C@H](CCCNC(=N)N)NC(=O)[C@H](CCCNC(=N)N)NC(=O)[C@H](CC(C)C)NC(=O)[C@H](Cc1ccccc1)NC(=O)CNC(=O)CNC(=O)[C@@H](N)Cc1ccc(O)cc1)C(=O)N[C@@H](CCCNC(=N)N)C(=O)N1CCC[C@H]1C(=O)N[C@@H](CCCCN)C(=O)N[C@@H](CC(C)C)C(=O)N[C@@H](CCCCN)C(=O)N[C@@H](Cc1c[nH]c2ccccc12)C(=O)N[C@@H](CC(=O)O)C(=O)N[C@@H](CC(N)=O)C(=O)N[C@@H](CCC(N)=O)C(=O)O` reads “inactive”; that for `CCS(=O)(=O)N(C)[C@@H]1c2cc(C#N)ccc2OC(C)(C)[C@H]1O`, “inactive”; that for `COc1cc(=O)n2c(c1C(=O)NC(C)c1ccco1)CCN(C(=O)c1cn3ccc(C)cc3n1)CC2` (stereo not given), “inactive”.
`CCCC[C@]12Cc3cc(C#N)ccc3[C@H](O1)c1c(cc(-c3ccccc3)oc1=O)O2`: the activity change, negative = inhibition is 20.3% [at 8.59 µM] (inactive).
Same read-out and setting: with `COc1ccc(O[C@H]2C=C[C@@H](c3ccccc3)O[C@H]2COC(=O)CCC(C)=NOC[C@@H](C)[C@H](OCc2ccccc2)C(C)C)cc1` the figure was -27.6% [at 8.59 µM] (inactive).
The same measure, in the same setting: with `C[C@H]1Cc2c(-c3ccccc3)nc3c(c2CO1)CN(S(=O)(=O)c1ccc(Cl)c2nonc12)CC3` the figure was -12.5% [at 8.59 µM] (inactive); with `CC[C@@]12C=C(/C=C/c3ccccc3)[C@](CC)(C1)[C@H](c1ccccc1)CC2=O`, “inactive”.
On to `COC(=O)C(C(=O)OC)C1c2ccccc2C=C(C2CC2)N1C(=O)OC` (stereo not given), for which the activity change, negative = inhibition entry was “inactive”.
For `COc1ccc(CC2c3cc(OC)c(OC)cc3CC[N+]2(C)CCC(=O)OCCCCCOC(=O)CC[N+]2(C)CCc3cc(OC)c(OC)cc3C2Cc2ccc(OC)c(OC)c2)cc1OC` (stereo not given), the activity change, negative = inhibition is -6.74% [at 17.8 µM] (inactive).
On the same count and under the same terms, the result for `O=c1c(O)c(-c2ccc(O)cc2)oc2ccccc12` reads “inactive”; that for `CC(=O)OCC(COC(C)=O)OC(C)=O`, “inactive”.
As for `O=C(/C=C/c1ccccc1)c1ccccc1O`, the activity change, negative = inhibition result is “inactive”.
Turning to `CCC1CN(CCNC(=O)c2cccnc2C)Cc2cc(OC)ccc2O1` (stereo not given), the activity change, negative = inhibition result is “inactive”.
Still for that read-out and setting: the result for `Cc1cc2oc(=O)cc(-c3ccccc3)c2c(C)c1/C=C/c1ccc(F)cc1` reads “inactive”.
The same measure, in the same setting: the result for `COC(=O)c1ccccc1-c1cc(C)cc2c1OC(CNC(=O)C1CCOC1)C2` (stereo not given) reads “inactive”.
Still for that read-out and setting: the result for `O=c1c(CN2CCOc3ccc(CN4CCC(Oc5cccnc5)CC4)cc3C2)coc2ccccc12` reads “inactive”.
With `CC(C)CNc1cccc2c1S(=O)(=O)N[C@H](CC(C)C)CO2`, the activity change, negative = inhibition entry was “inactive”.
As for `C=C(C(C)=O)C(O)c1cccs1` (stereo not given), the activity change, negative = inhibition result is “inactive”.
Still for that read-out and setting: the result for `O=C(OCc1ccccc1)c1ccc(O)cc1` reads “inactive”; that for `Nc1ncnc2c1ncn2C1CC(O)C(CO)O1` (stereo not given), “inactive”.
On to `Oc1c(Cl)cc(Cl)c(Cl)c1Cc1c(O)c(Cl)cc(Cl)c1Cl`, for which the Potency is 6.31 µM (active).
Take `Cc1ccc(/C(=C/CN2CCCC2)c2ccccn2)cc1`: the activity change, negative = inhibition entry is “inactive”.
The same measure, in the same setting: with `NS(=O)(=O)c1ccc(N=Nc2c(O)[nH]c3cccc(CCc4ccncc4)c23)cc1` the entry was “inactive”; with `C[C@H]1CCC[C@@]2(C)CCCC[C@]12O`, “inactive”.
Same read-out and setting: with `CCCc1c2oc(C(=O)O)cc(=O)c2cc2c(=O)cc(C(=O)O)n(CC)c12` the entry was “inactive”.
The same measure, in the same setting: the result for `C=CCC1CCC(=O)N2CCCC12` (stereo not given) reads “inactive”; that for `O=C(NCc1ccco1)O[C@@H]1C(=O)c2cc(Br)ccc2O[C@H]1c1ccc2c(c1)OCO2`, “inactive”.
Take `CN(Cc1cccc2ncccc12)C(=O)c1cnn(-c2nccc(-c3ccccc3F)n2)c1C1CC1`: the Potency was 12.6 µM (active).
In the case of `CCCCCCCC/C=C\CCCCCCCC(=O)OC[C@H](CO)OC(C)=O`, the activity change, negative = inhibition result was “inactive”.
Same read-out and setting: the result for `CO[C@H]1C=CO[C@@]2(C)Oc3c(C)c(O)c4c(O)c(c(/C=N/N5CCN(C)CC5)c(O)c4c3C2=O)NC(=O)/C(C)=C\C=C[C@H](C)[C@H](O)[C@@H](C)[C@@H](O)[C@@H](C)[C@H](OC(C)=O)[C@@H]1C` reads “inactive”.
In the case of `CC(C)NC[C@H](O)c1ccc2ccccc2c1`, the activity change, negative = inhibition result is “inactive”.
In the case of `Fc1ccc(C(OCCN2CCN(C/C=C\c3ccccc3)CC2)c2ccc(F)cc2)cc1`, the Potency was 28.2 µM (active).
For `O=c1cc(CN2CCCCCCC2)c2c(ccc3ccccc32)o1`, the activity change, negative = inhibition entry was “inactive”.
For `CC[C@H]1CN2CCc3cc(OC)c(OC)cc3[C@@H]2C[C@@H]1C[C@H]1NCCc2cc(OC)c(OC)cc21`, the Potency is 0.1 µM (active).
Consider `C=CCOC(=O)N[C@@H](CC(C)C)C(C(=O)OC)=C(C)NCc1ccccc1`, for which the activity change, negative = inhibition is -29.4% [at 8.59 µM] (inactive).
Still for that read-out and setting: with `CCCCCCCC1=Cc2ccc(F)cc2C(C(C(=O)OC)C(=O)OC)N1C(=O)OC` (stereo not given) the entry was “inactive”.
`CC(=O)c1c(O)c(C)c(O)c(Cc2c(O)c3c(c(C(=O)/C=C/c4ccccc4)c2O)OC(C)(C)C=C3)c1O`: the activity change, negative = inhibition entry is “inactive”.
The same measure, in the same setting: the result for `O[C@H]1CN(CC2CCCCC2)[C@@H](c2ccccc2)C[C@H]1n1cc(-c2ccc(F)cc2)nn1` reads “inactive”.
Turning to `CC(=O)Oc1ccccc1C(=O)Nc1ncc([N+](=O)[O-])s1`, the Potency is 7.94 µM (active).
Turning to `COc1ccccc1N1CCN(CCN2C(=O)c3ccccc3C(C)(C)C2=O)CC1`, the activity change, negative = inhibition entry was “inactive”.
For `O=C(Nc1ccc(O)cc1)c1ccccc1O`, the activity change, negative = inhibition entry is “inactive”.
The same measure, in the same setting: the result for `CCCCCCN1C[C@H](O)[C@@H](n2cc(COC(=O)c3ccccc3)nn2)C[C@H]1c1ccc(Cl)cc1` reads “inactive”.
Same read-out and setting: the result for `CC1(C)OC[C@@H](COC(=O)CCc2ccc(OC[C@@H](O)CNCCNC(=O)N3CCOCC3)cc2)O1` reads “inactive”; that for `COC(=O)C(C(=O)OC)[C@@H](NC=O)c1ccccc1`, “inactive”.
Consider `Cc1c(O)cc(O)c2c(=O)c(-c3ccc(O)cc3)coc12`, for which the activity change, negative = inhibition entry was “inactive”.
On the same count and under the same terms, with `O=C1OCCN1C(=O)[C@H]1[C@H](c2ccc(F)cc2)C(c2ccccc2)=NN1c1ccc(Br)cc1` the entry was “inactive”.

Values taken from PubChem BioAssay AID720533 (National Center for Advancing Translational Sciences (NCATS), 2013).
